From ChEMBL document CHEMBL1961873, “Compounds: GSK PKIS; Assays: Nanosyn kinase panel” (2012)

Columns and labels:
[1] = biological target: Protein kinase C gamma type (Homo sapiens) (UniProt P05129); details: at 1 µM;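 also: each value is an averaged percent inhibition of the enzyme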
[2] = biological target: T1, Protein kinase C iota type (Homo sapiens) (UniProt P41743); details: at 0.1 µM
T1 sequence (whole entry): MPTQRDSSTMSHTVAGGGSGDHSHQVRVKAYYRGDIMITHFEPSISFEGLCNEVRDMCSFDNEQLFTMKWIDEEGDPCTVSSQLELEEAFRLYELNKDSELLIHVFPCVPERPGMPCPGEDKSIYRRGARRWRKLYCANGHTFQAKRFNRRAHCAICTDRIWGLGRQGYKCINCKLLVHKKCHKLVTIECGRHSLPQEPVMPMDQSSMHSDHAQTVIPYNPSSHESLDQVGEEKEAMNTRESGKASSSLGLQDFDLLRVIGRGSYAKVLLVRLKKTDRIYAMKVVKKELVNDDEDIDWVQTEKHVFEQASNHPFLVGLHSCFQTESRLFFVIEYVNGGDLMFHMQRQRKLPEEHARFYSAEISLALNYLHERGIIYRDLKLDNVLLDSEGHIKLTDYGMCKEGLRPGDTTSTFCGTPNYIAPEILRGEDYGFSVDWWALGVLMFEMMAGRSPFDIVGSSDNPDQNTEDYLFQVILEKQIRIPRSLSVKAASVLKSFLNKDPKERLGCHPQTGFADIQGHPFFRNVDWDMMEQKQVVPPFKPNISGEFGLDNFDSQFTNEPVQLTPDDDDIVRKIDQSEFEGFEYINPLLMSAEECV

[3] = biological target: T1, Protein kinase C iota type (Homo sapiens); details: at 1 µM
[4] = biological target: Protein kinase C theta type (Homo sapiens) (UniProt Q04759); details: at 0.1 µM
Sequence of Protein kinase C theta type (Homo sapiens) (Q04759 whole entry, looked up): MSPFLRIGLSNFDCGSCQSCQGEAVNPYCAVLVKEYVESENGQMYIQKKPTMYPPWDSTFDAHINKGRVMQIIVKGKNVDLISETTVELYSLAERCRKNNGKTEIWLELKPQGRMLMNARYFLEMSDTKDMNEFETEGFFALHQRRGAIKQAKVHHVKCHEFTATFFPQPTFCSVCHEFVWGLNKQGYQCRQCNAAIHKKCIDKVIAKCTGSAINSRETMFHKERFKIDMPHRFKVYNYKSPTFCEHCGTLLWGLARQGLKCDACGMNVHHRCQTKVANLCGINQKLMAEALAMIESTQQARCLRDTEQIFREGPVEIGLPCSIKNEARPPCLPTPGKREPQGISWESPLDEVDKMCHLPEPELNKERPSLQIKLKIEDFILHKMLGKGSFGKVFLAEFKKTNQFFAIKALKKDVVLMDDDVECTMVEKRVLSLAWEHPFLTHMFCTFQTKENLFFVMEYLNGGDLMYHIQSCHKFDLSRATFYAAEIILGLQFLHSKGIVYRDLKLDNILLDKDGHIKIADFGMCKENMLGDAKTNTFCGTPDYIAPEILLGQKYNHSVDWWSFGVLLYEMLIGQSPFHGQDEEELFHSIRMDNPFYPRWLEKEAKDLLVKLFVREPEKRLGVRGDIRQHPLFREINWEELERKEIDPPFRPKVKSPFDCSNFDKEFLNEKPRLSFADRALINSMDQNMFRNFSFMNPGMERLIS

[5] = biological target: Protein kinase C theta type (Homo sapiens) (UniProt Q04759); details: at 1 µM
[6] = biological target: Protein kinase C beta type (Homo sapiens) (UniProt P05771); details: at 0.1 µM
Sequence of Protein kinase C beta type (Homo sapiens) (P05771 2-671 limits assumed): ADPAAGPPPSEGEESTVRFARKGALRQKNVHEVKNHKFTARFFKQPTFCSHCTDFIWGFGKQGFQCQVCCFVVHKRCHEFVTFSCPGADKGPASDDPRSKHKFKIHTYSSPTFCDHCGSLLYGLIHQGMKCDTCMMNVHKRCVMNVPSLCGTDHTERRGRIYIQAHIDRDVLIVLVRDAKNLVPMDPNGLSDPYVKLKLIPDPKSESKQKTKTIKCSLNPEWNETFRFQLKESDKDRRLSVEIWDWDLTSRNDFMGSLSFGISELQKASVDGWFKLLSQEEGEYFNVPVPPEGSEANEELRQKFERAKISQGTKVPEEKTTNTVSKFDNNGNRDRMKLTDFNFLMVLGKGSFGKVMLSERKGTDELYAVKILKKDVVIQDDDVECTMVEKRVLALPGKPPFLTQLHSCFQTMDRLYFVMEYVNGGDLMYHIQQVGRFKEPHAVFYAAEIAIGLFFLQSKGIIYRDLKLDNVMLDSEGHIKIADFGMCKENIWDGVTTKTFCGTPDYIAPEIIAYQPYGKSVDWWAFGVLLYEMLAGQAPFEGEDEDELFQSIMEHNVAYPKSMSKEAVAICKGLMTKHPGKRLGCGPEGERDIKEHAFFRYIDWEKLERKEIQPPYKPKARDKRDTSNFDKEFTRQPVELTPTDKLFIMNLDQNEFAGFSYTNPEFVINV

[7] = biological target: Protein kinase C beta type (Homo sapiens) (UniProt P05771); details: at 1 µM
[8] = biological target: T2, Serine/threonine-protein kinase D1 (Homo sapiens) (UniProt Q15139); details: at 0.1 µM
T2 sequence (whole entry): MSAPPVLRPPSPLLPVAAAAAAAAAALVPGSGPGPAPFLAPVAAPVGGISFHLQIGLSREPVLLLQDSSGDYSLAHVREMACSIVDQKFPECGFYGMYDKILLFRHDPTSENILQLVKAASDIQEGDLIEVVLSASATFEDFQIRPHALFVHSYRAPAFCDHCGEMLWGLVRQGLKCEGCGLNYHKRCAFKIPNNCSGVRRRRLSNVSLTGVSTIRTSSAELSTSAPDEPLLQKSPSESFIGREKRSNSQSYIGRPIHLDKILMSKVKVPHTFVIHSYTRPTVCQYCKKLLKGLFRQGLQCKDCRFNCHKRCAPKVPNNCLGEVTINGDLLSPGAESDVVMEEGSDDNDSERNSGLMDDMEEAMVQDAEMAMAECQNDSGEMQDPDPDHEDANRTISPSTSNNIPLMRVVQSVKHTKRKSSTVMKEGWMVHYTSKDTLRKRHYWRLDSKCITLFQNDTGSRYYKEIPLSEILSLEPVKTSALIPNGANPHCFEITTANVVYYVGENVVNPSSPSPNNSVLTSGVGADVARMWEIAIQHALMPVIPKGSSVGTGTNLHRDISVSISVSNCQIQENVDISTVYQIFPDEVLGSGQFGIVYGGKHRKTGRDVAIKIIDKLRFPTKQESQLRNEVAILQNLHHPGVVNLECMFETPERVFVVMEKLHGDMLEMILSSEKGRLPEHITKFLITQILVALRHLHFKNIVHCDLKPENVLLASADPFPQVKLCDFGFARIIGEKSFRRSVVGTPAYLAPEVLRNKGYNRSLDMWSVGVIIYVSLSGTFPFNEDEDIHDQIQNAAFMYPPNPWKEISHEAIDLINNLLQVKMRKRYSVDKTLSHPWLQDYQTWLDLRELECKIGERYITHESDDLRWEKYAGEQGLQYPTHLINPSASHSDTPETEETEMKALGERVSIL

[9] = biological target: T2, Serine/threonine-protein kinase D1 (Homo sapiens); details: at 1 µM
[10] = biological target: T3, Serine/threonine-protein kinase D2 (Homo sapiens) (UniProt Q9BZL6); details: at 0.1 µM
T3 sequence (whole entry): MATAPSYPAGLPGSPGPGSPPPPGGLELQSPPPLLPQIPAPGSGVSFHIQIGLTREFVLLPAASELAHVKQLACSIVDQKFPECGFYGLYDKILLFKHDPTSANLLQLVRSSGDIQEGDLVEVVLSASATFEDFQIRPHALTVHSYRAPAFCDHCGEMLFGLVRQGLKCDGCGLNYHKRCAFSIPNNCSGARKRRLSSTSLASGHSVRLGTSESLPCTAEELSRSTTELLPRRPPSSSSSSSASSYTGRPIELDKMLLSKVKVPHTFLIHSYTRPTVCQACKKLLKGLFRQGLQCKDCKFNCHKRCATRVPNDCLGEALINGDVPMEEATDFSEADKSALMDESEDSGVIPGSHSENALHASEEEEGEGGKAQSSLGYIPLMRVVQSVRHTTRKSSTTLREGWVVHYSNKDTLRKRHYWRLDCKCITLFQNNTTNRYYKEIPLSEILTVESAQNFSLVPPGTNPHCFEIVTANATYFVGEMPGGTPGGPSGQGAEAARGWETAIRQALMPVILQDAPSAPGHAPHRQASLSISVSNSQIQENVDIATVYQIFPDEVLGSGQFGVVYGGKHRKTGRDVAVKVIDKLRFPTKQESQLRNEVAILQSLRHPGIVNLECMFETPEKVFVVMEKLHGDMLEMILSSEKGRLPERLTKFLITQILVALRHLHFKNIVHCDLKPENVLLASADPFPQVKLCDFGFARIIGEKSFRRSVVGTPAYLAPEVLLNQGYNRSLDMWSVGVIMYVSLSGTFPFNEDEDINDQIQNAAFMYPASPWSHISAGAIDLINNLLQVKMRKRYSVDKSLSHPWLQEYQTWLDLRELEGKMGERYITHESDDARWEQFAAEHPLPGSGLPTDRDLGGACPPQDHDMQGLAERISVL

[11] = biological target: T3, Serine/threonine-protein kinase D2 (Homo sapiens); details: at 1 µM
[12] = biological target: T4, Serine/threonine-protein kinase D3 (Homo sapiens) (UniProt O94806); details: at 0.1 µM
T4 sequence (whole entry): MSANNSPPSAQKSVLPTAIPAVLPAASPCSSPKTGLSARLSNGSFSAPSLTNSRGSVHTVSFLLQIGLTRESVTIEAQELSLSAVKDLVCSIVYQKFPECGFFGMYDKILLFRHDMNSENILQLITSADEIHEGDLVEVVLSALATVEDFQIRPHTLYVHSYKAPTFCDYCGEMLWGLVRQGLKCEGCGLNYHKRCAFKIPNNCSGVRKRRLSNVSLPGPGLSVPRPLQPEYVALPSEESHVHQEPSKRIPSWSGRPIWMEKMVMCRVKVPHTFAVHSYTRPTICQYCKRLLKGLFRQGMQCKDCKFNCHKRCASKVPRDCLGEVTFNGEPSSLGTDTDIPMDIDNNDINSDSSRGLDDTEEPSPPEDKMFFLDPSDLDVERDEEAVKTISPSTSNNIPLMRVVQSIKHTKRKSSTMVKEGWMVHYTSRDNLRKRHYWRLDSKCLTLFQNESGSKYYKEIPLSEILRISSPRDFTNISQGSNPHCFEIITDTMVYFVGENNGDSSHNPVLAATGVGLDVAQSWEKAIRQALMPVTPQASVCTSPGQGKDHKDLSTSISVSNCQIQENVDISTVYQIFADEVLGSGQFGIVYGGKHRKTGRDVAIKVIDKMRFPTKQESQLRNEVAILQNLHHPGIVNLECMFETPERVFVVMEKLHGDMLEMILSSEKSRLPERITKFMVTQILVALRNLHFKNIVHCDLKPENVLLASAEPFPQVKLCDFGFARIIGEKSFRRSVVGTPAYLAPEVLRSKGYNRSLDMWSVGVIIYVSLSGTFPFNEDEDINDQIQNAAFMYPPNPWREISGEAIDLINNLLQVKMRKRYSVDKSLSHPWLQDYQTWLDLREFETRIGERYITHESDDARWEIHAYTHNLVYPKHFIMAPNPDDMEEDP

[13] = biological target: T4, Serine/threonine-protein kinase D3 (Homo sapiens); details: at 1 µM
[14] = biological target: T5, cGMP-dependent protein kinase 1 (Homo sapiens) (UniProt Q13976); details: at 0.1 µM
T5 sequence (whole entry): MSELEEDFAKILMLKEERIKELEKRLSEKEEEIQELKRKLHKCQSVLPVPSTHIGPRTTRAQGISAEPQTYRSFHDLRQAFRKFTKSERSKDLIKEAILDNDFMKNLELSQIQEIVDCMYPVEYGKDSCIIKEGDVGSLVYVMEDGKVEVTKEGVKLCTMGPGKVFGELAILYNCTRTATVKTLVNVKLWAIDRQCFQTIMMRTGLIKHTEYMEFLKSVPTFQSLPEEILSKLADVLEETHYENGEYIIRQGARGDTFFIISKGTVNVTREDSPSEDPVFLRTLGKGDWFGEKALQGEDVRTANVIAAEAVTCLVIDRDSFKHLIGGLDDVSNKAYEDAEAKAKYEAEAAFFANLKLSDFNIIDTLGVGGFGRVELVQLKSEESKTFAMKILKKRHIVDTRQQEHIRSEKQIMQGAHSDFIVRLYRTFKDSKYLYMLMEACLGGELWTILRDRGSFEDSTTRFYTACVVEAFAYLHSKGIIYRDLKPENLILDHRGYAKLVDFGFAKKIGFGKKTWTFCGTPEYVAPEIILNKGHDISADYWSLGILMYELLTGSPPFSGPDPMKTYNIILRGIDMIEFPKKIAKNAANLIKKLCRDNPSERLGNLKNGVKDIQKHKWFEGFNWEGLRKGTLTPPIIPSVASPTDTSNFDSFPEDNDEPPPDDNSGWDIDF

[15] = biological target: T5, cGMP-dependent protein kinase 1 (Homo sapiens); details: at 1 µM
[16] = biological target: T6, cGMP-dependent protein kinase 2 (Homo sapiens) (UniProt Q13237); details: at 0.1 µM
T6 sequence (whole entry): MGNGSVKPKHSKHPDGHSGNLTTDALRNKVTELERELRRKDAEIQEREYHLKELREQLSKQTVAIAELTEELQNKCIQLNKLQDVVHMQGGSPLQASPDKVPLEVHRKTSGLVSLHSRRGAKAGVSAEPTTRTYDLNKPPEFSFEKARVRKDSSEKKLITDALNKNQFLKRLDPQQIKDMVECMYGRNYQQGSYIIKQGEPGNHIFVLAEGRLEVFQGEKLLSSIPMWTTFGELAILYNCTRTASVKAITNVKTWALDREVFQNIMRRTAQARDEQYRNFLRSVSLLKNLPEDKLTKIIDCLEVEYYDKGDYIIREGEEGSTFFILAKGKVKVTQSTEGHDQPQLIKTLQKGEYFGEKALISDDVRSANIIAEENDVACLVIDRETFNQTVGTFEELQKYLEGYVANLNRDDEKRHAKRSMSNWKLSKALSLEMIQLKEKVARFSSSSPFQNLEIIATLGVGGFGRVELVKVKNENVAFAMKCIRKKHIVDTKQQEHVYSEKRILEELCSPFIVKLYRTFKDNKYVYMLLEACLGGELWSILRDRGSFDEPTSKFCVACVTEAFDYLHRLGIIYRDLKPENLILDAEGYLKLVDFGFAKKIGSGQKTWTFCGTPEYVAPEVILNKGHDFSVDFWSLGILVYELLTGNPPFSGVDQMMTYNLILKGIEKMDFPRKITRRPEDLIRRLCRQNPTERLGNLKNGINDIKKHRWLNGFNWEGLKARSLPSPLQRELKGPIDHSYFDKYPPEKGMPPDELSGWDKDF

[17] = biological target: T6, cGMP-dependent protein kinase 2 (Homo sapiens); details: at 1 µM
[18] = biological target: T7, cAMP-dependent protein kinase catalytic subunit PRKX (Homo sapiens) (UniProt P51817); details: at 0.1 µM
T7 sequence (whole entry): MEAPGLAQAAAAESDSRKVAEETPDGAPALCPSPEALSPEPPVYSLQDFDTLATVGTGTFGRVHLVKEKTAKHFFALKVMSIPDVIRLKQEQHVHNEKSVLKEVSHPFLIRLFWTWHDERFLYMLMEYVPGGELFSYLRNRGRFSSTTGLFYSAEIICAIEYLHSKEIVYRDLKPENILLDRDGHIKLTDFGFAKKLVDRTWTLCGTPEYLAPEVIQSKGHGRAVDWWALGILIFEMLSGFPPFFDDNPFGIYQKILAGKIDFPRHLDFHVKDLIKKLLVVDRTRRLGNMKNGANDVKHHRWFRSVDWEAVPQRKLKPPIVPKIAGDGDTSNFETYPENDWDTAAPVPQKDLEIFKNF

[19] = biological target: T7, cAMP-dependent protein kinase catalytic subunit PRKX (Homo sapiens); details: at 1 µM
[20] = biological target: Rho-associated protein kinase 1 (Homo sapiens) (UniProt Q13464); details: at 0.1 µM;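 also: values are mean percent inhibition of ROCK1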
Sequence of Rho-associated protein kinase 1 (Homo sapiens) (Q13464 2-1354 limits assumed): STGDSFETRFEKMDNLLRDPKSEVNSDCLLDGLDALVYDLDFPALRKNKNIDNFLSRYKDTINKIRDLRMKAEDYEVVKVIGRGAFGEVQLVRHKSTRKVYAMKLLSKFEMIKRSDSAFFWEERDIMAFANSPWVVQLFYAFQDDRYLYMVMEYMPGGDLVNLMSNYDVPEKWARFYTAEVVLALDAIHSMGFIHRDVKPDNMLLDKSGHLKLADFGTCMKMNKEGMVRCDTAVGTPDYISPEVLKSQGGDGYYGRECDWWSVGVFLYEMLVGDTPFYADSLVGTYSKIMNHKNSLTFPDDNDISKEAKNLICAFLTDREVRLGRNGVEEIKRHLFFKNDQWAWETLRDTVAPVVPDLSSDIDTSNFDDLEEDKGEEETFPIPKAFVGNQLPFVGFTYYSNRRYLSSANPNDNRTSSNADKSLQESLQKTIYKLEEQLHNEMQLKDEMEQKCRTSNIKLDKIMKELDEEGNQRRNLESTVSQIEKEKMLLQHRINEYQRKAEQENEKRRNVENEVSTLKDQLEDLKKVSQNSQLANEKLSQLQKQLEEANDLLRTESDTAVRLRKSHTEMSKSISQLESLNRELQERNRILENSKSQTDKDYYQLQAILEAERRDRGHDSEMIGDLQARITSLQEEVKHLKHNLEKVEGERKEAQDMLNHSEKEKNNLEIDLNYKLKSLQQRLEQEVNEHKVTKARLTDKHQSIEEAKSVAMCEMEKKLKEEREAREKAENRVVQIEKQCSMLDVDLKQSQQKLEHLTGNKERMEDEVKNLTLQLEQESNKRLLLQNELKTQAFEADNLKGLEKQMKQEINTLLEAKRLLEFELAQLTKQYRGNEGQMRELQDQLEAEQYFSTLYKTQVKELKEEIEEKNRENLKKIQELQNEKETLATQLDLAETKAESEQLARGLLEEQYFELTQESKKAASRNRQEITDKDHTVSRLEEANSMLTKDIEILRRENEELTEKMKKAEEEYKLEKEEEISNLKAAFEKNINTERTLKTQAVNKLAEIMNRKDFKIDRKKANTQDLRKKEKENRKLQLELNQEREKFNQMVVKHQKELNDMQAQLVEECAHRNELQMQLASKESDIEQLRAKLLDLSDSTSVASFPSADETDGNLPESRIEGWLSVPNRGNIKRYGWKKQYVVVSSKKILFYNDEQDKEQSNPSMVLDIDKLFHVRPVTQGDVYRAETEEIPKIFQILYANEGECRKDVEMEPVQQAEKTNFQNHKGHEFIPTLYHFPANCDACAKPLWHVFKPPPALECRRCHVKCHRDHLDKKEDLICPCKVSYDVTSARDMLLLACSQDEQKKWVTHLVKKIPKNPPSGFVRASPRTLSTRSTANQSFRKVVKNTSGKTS

Compound | inhibition [1] [%] | inhibition [2] [%] | inhibition [3] [%] | inhibition [4] [%] | inhibition [5] [%] | inhibition [6] [%] | inhibition [7] [%] | inhibition [8] [%] | inhibition [9] [%] | inhibition [10] [%] | inhibition [11] [%] | inhibition [12] [%] | inhibition [13] [%] | inhibition [14] [%] | inhibition [15] [%] | inhibition [16] [%] | inhibition [17] [%] | inhibition [18] [%] | inhibition [19] [%] | inhibition [20] [%]
COc1ccc2ncn(-c3cc(O[C@H](C)c4ccccc4C(F)(F)F)c(C(N)=O)s3)c2c1 | 3.02 | -1.03 | -0.45 | -0.16 | -0.58 | -0.24 | 0.08 | -0.46 | 0.62 | 2.18 | 1.77 | -0.52 | 0.07 | 0.03 | 1.49 | 0.1 | 0.7 | -0.2 | -0.15 | 0.72
COc1c(C(N)=O)cc(-c2ccc(Cl)cc2)cc1-c1ccc(S(N)(=O)=O)cc1 | 4.7 | 1 | 0.99 | 2.35 | 3.92 | 1.11 | 3.56 | 4.74 | 5.66 | 3.83 | 1.99 | 4.57 | 4.42 | 4.35 | 9.49 | 3.98 | 8.49 | 1.69 | 3.72 | 2.98
NS(=O)(=O)c1cccc(N/C=C2\C(=O)Nc3ccccc32)c1 | 3.27 | 1.82 | 2.43 | 2.17 | 1.6 | 1.9 | 3.11 | 3.72 | 11 | 3.88 | 11 | 5 | 9.04 | 3.34 | 4.68 | 1.91 | 7.34 | 1.79 | 2.25 | 1.58
